Key:
[1] = target: T1, Testis-specific serine/threonine-protein kinase 1 (Homo sapiens) (UniProt Q9BXA7); conditions: at 1 µM
T1 sequence (whole entry): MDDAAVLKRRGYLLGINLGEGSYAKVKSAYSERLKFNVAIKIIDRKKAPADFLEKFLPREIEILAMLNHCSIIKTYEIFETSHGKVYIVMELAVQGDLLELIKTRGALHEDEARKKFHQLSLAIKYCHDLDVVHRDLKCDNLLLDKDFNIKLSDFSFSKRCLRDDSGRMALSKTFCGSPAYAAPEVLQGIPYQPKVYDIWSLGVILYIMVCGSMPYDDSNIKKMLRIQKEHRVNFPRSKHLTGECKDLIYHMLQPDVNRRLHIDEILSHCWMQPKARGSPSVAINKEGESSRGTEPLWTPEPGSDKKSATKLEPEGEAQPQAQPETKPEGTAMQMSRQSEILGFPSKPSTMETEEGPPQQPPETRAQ

[2] = target: T1, Testis-specific serine/threonine-protein kinase 1 (Homo sapiens); conditions: at 10 µM
[3] = target: T2, Testis-specific serine/threonine-protein kinase 2 (Homo sapiens) (UniProt Q96PF2); conditions: at 10 µM
T2 sequence (whole entry): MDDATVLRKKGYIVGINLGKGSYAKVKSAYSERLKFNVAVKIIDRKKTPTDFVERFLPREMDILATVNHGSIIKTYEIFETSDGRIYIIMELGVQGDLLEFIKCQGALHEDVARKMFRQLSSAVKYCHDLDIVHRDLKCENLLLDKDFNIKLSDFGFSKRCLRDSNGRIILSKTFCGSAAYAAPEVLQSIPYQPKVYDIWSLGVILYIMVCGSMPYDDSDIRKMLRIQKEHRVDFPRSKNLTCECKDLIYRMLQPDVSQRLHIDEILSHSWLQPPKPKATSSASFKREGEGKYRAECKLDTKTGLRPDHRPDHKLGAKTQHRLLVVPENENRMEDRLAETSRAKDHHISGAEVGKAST

[4] = target: T3, Tyrosine-protein kinase Tec (Homo sapiens) (UniProt P42680); conditions: at 1 µM
T3 sequence (whole entry): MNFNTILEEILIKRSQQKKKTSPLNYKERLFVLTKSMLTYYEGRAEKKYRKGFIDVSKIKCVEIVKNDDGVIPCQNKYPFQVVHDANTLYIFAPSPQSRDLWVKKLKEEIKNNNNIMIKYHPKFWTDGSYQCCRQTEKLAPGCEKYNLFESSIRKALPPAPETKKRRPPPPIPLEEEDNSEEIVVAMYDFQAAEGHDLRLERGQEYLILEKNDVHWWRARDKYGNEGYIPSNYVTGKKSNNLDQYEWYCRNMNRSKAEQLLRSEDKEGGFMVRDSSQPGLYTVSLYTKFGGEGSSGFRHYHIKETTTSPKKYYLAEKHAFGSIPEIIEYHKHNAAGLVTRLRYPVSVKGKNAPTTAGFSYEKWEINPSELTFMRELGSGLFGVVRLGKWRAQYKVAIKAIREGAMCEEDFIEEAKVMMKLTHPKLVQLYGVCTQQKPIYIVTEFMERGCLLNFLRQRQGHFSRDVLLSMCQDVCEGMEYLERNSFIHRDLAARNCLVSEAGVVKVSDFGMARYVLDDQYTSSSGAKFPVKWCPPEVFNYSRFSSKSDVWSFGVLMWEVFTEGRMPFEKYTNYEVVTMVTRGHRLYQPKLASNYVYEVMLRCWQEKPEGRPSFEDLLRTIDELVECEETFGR

[5] = target: T3, Tyrosine-protein kinase Tec (Homo sapiens); conditions: at 10 µM
[6] = target: Angiopoietin-1 receptor (Homo sapiens) (UniProt Q02763); conditions: at 1 µM
Sequence of Angiopoietin-1 receptor (Homo sapiens) (Q02763 whole entry): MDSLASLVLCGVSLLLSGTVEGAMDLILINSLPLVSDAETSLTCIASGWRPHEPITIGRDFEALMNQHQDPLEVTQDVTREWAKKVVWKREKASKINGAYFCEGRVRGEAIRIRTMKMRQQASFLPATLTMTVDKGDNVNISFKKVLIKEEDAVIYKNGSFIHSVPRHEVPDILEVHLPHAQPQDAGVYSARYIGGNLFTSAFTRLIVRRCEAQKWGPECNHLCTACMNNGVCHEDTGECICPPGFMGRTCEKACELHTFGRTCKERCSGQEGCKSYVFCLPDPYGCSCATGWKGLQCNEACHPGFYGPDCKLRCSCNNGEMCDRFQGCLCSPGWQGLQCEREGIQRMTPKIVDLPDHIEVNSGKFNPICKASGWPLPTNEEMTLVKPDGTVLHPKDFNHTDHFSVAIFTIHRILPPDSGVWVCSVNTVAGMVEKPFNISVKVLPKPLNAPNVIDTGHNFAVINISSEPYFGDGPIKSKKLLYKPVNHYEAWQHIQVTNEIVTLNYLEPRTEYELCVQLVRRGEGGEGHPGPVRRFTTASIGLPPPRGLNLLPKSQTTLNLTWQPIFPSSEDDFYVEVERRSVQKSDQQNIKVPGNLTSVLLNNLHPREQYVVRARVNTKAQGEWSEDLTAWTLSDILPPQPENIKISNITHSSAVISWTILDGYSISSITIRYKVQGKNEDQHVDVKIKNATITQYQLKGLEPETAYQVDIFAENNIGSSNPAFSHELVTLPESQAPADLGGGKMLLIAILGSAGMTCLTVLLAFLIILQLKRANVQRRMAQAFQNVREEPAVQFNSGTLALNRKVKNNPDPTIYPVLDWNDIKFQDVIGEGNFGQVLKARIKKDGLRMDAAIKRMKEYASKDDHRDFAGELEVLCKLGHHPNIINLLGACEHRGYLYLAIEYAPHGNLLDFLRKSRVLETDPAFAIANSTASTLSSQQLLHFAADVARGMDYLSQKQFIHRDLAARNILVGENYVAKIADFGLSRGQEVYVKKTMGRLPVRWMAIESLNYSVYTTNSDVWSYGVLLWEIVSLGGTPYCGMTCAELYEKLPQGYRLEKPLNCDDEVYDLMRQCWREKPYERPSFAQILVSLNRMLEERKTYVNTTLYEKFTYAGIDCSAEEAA

[7] = target: Angiopoietin-1 receptor (Homo sapiens) (UniProt Q02763); conditions: at 10 µM
[8] = target: High affinity nerve growth factor receptor (Homo sapiens) (UniProt P04629); conditions: at 1 µM
Sequence of High affinity nerve growth factor receptor (Homo sapiens) (P04629 33-796 limits assumed): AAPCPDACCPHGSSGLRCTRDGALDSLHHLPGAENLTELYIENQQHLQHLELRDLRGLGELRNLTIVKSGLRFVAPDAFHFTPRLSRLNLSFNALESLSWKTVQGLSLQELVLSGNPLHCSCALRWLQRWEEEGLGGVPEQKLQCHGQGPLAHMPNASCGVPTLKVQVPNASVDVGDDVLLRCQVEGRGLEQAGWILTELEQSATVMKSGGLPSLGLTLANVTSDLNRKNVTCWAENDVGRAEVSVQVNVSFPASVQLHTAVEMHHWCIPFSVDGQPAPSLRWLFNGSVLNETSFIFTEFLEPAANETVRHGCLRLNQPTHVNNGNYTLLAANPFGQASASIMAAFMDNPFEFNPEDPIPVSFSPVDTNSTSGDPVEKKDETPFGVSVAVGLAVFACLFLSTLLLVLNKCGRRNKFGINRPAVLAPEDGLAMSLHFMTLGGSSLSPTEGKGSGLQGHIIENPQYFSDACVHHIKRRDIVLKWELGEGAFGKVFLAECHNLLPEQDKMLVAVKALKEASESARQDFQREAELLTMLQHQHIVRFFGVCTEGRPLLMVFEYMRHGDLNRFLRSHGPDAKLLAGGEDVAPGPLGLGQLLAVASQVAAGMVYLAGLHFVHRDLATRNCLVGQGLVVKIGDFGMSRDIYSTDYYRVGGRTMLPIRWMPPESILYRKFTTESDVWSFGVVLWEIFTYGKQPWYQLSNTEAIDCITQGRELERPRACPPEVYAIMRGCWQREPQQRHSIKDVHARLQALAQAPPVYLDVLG

[9] = target: High affinity nerve growth factor receptor (Homo sapiens) (UniProt P04629); conditions: at 10 µM
[10] = target: BDNF/NT-3 growth factors receptor (Homo sapiens) (UniProt Q16620); conditions: at 1 µM
Sequence of BDNF/NT-3 growth factors receptor (Homo sapiens) (Q16620 32-822 limits assumed): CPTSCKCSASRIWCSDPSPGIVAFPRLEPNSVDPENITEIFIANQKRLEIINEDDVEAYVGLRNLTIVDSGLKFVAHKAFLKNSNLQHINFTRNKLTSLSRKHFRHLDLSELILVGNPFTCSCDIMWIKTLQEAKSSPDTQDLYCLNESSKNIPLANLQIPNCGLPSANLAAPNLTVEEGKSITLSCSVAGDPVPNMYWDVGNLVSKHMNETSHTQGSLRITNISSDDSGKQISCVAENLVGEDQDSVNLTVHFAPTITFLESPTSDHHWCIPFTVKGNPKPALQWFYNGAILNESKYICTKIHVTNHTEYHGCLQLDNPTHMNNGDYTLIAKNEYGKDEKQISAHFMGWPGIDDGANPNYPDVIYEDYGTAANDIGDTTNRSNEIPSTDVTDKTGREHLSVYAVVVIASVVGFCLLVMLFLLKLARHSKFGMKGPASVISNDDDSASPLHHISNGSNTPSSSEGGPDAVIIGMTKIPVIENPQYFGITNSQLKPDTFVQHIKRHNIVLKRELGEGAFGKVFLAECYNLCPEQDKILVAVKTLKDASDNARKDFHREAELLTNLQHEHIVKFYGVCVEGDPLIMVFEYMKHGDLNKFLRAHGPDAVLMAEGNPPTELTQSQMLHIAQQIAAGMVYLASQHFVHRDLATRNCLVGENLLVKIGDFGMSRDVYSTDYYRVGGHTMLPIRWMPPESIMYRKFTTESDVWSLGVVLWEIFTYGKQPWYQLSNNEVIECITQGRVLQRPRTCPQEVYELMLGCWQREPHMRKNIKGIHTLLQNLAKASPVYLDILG

[11] = target: BDNF/NT-3 growth factors receptor (Homo sapiens) (UniProt Q16620); conditions: at 10 µM
[12] = target: T4, Tyrosine-protein kinase TXK (Homo sapiens) (UniProt P42681); conditions: at 1 µM
T4 sequence (whole entry): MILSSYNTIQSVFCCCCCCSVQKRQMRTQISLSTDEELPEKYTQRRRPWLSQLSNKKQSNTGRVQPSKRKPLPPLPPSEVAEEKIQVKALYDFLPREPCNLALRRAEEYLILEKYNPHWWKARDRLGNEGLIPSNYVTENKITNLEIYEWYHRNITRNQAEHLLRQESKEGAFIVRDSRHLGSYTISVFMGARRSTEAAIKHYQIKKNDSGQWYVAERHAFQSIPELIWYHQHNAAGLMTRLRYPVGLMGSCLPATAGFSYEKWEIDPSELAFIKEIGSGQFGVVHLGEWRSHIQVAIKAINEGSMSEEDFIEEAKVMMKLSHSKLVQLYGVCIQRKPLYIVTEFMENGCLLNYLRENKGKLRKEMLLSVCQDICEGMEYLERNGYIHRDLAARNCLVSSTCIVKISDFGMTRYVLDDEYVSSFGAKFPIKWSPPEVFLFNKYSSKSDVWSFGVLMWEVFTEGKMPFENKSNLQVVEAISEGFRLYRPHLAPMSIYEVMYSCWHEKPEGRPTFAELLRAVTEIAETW

[13] = target: T4, Tyrosine-protein kinase TXK (Homo sapiens); conditions: at 10 µM
[14] = target: T5, Serine/threonine-protein kinase ULK2 (Homo sapiens) (UniProt Q8IYT8); conditions: at 1 µM
T5 sequence (whole entry): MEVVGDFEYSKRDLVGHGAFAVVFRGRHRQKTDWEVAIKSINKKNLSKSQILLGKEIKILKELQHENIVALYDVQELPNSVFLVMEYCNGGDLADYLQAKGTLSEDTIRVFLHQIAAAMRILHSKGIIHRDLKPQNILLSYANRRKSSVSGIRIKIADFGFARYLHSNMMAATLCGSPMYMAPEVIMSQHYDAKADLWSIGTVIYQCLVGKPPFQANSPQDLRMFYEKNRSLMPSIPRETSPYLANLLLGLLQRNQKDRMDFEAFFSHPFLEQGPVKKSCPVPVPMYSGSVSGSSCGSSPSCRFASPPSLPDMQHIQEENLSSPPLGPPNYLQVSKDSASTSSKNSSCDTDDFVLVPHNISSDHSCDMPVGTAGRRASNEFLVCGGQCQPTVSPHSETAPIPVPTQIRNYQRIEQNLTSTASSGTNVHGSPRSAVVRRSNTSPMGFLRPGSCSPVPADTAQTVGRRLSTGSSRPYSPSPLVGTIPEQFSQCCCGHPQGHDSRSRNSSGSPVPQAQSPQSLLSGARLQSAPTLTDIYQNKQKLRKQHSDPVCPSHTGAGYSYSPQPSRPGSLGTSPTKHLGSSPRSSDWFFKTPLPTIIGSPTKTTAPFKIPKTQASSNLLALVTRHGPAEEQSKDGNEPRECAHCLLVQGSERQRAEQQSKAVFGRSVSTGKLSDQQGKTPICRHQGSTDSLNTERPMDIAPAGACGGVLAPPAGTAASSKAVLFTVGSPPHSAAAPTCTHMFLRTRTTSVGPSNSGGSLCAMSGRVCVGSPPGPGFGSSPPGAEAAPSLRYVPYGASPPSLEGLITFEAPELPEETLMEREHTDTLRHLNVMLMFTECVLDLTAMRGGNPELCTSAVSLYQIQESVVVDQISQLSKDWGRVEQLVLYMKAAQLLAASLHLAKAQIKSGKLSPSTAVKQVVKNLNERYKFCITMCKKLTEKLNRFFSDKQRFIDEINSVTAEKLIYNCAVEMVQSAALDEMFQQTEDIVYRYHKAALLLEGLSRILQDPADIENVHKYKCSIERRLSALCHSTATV

[15] = target: T5, Serine/threonine-protein kinase ULK2 (Homo sapiens); conditions: at 10 µM
[16] = target: T6, Serine/threonine-protein kinase ULK3 (Homo sapiens) (UniProt Q6PHR2); conditions: at 1 µM
T6 sequence (whole entry): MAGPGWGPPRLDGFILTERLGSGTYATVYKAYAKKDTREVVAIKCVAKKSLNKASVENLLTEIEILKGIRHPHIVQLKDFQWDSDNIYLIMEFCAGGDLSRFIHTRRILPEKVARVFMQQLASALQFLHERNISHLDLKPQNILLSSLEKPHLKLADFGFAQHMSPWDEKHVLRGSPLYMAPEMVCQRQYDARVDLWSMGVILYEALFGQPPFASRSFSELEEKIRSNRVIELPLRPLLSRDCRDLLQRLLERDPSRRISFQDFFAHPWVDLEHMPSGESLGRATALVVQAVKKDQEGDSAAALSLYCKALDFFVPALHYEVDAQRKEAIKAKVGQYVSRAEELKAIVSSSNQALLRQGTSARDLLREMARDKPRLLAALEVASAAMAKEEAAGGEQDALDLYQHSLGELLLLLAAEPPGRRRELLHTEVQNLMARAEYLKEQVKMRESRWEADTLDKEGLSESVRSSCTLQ

[17] = target: T6, Serine/threonine-protein kinase ULK3 (Homo sapiens); conditions: at 10 µM
[18] = target: Serine/threonine-protein kinase VRK2 (Homo sapiens) (UniProt Q86Y07); conditions: at 1 µM
[19] = target: Serine/threonine-protein kinase VRK2 (Homo sapiens) (UniProt Q86Y07); conditions: at 10 µM
[20] = target: Serine/threonine-protein kinase WNK2 (Homo sapiens) (UniProt Q9Y3S1); conditions: at 1 µM;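 note: residual WNK2 kinase activity expressed as percent of uninhibited control, assayed in MOPS buffer at pH 7.0 containing EDTA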
Sequence of Serine/threonine-protein kinase WNK2 (Homo sapiens) (Q9Y3S1 whole entry): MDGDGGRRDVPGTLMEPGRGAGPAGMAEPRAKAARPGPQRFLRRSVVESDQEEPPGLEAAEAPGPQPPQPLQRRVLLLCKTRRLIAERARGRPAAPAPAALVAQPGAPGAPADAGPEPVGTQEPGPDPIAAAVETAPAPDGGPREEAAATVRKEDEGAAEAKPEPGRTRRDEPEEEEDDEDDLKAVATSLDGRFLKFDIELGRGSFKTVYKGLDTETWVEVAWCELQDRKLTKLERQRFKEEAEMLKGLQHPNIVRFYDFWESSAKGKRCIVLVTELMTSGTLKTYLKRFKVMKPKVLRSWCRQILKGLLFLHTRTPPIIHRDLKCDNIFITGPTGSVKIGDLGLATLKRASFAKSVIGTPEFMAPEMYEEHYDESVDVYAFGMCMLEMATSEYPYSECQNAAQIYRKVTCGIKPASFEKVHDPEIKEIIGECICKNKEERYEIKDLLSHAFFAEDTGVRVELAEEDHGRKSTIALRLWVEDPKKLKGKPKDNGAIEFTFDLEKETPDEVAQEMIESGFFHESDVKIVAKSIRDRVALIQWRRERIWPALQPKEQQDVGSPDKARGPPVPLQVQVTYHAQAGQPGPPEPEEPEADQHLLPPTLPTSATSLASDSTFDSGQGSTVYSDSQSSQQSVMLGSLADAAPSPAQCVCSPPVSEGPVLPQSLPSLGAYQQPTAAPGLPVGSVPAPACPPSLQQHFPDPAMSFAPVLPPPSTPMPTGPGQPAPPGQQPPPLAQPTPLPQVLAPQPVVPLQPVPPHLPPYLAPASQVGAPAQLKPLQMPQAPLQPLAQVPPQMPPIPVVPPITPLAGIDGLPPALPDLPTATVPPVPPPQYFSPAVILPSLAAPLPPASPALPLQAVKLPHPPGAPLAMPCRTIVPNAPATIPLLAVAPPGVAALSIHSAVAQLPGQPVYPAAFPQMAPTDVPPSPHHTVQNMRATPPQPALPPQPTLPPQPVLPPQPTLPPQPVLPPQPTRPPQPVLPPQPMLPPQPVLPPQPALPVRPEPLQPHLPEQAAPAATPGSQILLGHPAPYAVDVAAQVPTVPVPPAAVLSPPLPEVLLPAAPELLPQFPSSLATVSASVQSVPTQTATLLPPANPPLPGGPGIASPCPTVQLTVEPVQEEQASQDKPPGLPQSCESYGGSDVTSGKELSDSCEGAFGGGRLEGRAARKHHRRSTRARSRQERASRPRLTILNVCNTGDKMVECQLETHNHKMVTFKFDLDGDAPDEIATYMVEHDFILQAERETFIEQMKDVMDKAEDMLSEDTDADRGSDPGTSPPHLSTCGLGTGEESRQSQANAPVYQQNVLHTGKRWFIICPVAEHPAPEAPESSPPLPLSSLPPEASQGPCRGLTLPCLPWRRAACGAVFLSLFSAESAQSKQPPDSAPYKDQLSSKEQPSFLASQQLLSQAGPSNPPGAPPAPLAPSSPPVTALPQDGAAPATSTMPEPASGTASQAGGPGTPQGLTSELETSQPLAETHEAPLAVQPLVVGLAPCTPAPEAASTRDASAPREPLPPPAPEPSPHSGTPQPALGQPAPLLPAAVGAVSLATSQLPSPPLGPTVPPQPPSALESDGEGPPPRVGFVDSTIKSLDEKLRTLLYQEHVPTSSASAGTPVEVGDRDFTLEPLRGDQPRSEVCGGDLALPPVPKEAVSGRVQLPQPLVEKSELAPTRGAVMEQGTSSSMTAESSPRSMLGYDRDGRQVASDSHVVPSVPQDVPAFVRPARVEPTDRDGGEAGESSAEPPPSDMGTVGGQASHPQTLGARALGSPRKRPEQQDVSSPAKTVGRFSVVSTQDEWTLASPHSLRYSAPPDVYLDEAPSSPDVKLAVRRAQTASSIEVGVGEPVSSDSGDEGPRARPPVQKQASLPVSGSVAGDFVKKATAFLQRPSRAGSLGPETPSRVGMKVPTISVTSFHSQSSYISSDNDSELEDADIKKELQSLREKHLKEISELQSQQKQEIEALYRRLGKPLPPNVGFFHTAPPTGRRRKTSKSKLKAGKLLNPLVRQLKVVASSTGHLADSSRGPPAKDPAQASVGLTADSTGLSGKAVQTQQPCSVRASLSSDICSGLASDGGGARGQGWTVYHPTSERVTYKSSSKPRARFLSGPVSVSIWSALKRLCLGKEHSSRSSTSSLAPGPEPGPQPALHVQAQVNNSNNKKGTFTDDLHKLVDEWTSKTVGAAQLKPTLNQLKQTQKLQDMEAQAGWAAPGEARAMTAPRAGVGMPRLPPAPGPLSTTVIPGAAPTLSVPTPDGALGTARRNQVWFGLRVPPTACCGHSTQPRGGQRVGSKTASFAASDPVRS

| Compound | residual activity [1] | residual activity [2] | residual activity [3] | residual activity [4] | residual activity [5] | residual activity [6] | residual activity [7] | residual activity [8] | residual activity [9] | residual activity [10] | residual activity [11] | residual activity [12] | residual activity [13] | residual activity [14] | residual activity [15] | residual activity [16] | residual activity [17] | residual activity [18] | residual activity [19] | residual activity [20] |
| --- | --- | --- | --- | --- | --- | --- | --- | --- | --- | --- | --- | --- | --- | --- | --- | --- | --- | --- | --- | --- |
| O=c1cc(-c2cccc3c2Sc2ccccc2S3)oc(N2CCOCC2)c1 | 92% | 98% | 90% | 94% | 75% | 101% | 61% | 114% | 95% | 75% | 76% | 91% | 91% | 107% | 101% | 94% | 96% | 97% (inactive) | 97% | 103% (inactive) |
| O=C(Nc1cccc(Nc2cc(Nc3cccc(C(F)(F)F)c3)ncn2)c1)C1CC1 | 101% | 87% | 77% | 96% | 27% | 60% | 70% | 68% | 9% | 76% | 37% | 109% | 69% | 103% | 103% | 110% | 94% | 107% (inactive) | 77% | 103% (inactive) |
| Nc1ccc2ncnc(NCCc3ccc(Oc4ccccc4)cc3)c2c1 | 89% | 58% | 98% | 84% | 30% | 114% | 66% | 89% | 56% | 82% | 58% | 80% | 61% | 121% | 108% | 103% | 87% | 106% (inactive) | 95% | 110% (inactive) |
| COc1ccc(S(=O)(=O)N(CCO)c2ccccc2CN(C)C/C=C/c2ccc(Cl)cc2)cc1 | 97% | 81% | 86% | 102% | 36% | 118% | 66% | 87% | 47% | 86% | 61% | 94% | 67% | 113% | 94% | 93% | 95% | 102% (inactive) | 80% | 100% (inactive) |
| COc1cccc(-c2cc(=O)c3ccccc3o2)c1N | 103% | 89% | 86% | 87% | 91% | 108% | 106% | 99% | 92% | 105% | 87% | 77% | 73% | 117% | 108% | 100% | 105% | 99% (inactive) | 96% | 104% (inactive) |
| O=C1NC(=O)c2cc(Nc3ccc(F)cc3)c(Nc3ccc(F)cc3)cc21 | 94% | 81% | 61% | 87% | 60% | 70% | 44% | 84% | 56% | 100% | 88% | 79% | 27% | 107% | 89% | 107% | 81% | 99% (inactive) | 86% | 82% (inactive) |
| CNc1cc2c(Nc3cccc(Br)c3)ncnc2cn1 | 93% | 90% | 103% | 96% | 52% | 90% | 89% | 69% | 53% | 64% | 21% | 98% | 64% | 103% | 95% | 103% | 70% | 99% (inactive) | 91% | 105% (inactive) |
| Cn1cc(/C=C2\C(=O)Nc3ccc(S(N)(=O)=O)cc32)c2ccccc21 | 19% | 14% | 72% | 52% | 6% | 86% | 73% | 1% | 1% | 23% | -12% | 75% | 47% | 43% | 24% | 19% | 4% | 114% (inactive) | 93% | 111% (inactive) |
| Cc1ccc(NC2=CC(=O)c3sc(C)nc3C2=O)cc1 | 92% | 98% | 86% | 85% | 93% | 100% | 99% | 89% | 88% | 102% | 93% | 80% | 83% | 101% | 100% | 96% | 100% | 89% (inactive) | 88% | 88% (inactive) |
| CC(=O)O/N=C1\C(=C2\C(=O)Nc3cc(Br)ccc32)Nc2ccccc21 | 92% | 86% | 92% | 59% | 21% | 86% | 87% | 6% | 0% | 29% | 1% | 74% | 19% | 93% | 101% | 95% | 66% | 99% (inactive) | 97% | 104% (inactive) |
| COc1cc2ncnc(N3CCN(C(=O)Nc4ccc(Oc5ccccc5)cc4)CC3)c2cc1OC | 88% | 76% | 117% | 83% | 98% | 69% | 69% | 71% | 30% | 39% | 44% | 108% | 119% | 100% | 100% | 97% | 90% | 94% (inactive) | 86% | 84% (inactive) |
| CC[n+]1c(/C=C/N(C)c2ccccc2)n(-c2ccccc2)c2ccc(-c3nc4ccccc4s3)cc21 | 102% | 73% | 78% | 77% | 27% | 103% | 30% | 85% | 34% | 67% | 61% | 83% | 51% | 110% | 104% | 112% | 97% | 110% (inactive) | 99% | 96% (inactive) |
